Compounds with a hit are over-represented: about 7.3% of the library has one in this group of screens.
SMN2 splice enh = SMN2 splice variant enhancement. Potency, µM (highest dose often 46.1 µM), for inactives: at the highest dose activity change, positive = activation, most hits filed as activators. HEK293 SMN2-luciferase splicing reporter, luminescence, 30-36 h. 210,000 compounds, 2.8% hits; also: % of control where 0% means no effect; nearly all actives have a fitted effect of over 55% in size
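qHTS luciferase splicing reporter: luminescence rises when SMN2 exon 7 is included in transfected HEK293 cells. Compound exposure lasted 30-36 h at 37C, with 4.5 mM final sodium butyrate as control, followed by a ONE-Glo read.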
FLuc counter = counter-screen for miR-21 project: firefly luciferase inhibitors or activators. P08659. purified FLuc, Km substrates, luminescence inhibition. Potency, µM (doses to about 57.5 µM), for the others: at the top dose activity change, negative = inhibition, usual class: inhibitors. 360,000 compounds, 6.9% hits. AID 588342;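 also: plate controls were vehicle for no effect and reference inhibitor for full effect; nearly all actives have a fitted effect of over 55% in size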
Target sequence (P08659 whole entry, looked up): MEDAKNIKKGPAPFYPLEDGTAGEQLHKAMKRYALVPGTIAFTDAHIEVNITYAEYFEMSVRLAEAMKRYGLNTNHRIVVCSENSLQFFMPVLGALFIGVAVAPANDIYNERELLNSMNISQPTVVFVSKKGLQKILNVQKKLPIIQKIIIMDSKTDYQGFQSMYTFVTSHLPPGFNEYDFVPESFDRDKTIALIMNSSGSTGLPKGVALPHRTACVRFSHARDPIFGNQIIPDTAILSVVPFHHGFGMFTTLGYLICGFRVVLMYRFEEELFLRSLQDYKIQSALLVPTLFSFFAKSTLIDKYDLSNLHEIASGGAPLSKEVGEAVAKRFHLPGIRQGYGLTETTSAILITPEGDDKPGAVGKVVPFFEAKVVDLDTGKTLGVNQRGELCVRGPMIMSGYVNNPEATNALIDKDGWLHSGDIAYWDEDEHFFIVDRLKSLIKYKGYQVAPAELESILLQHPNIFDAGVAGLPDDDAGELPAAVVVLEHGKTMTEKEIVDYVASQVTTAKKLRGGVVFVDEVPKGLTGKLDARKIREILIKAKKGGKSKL
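Biochemical qHTS of compounds, final roughly 60 µM downward over six points, against 10 nM purified firefly luciferase using Km concentrations of substrates (10 uM D-luciferin, 10 uM ATP) in Tris acetate pH 7.5 buffer; luminescence output.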
NPC1 prom act = NPC1 promoter activation | Huh7 NPC1 promoter luciferase reporter, 24 h | Potency, µM (top dose mostly 9.22 µM), inactives show at the top dose activation, usual class: activators | 320,000 compounds, 2.4% hits; also: % of control where 0% means no effect; nearly all actives have a fitted effect of over 60% in size
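Quantitative HTS used a cell-based reporter: Huh7 cells stably bearing the NPC1 promoter upstream of luciferase were treated with compounds for 24 h, and promoter activation was read as luminescence.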
Luc counter = Kinase-Glo luciferase inhibition (counter-screen) | Q27757 | Kinase-Glo luciferase, ATP luminescence, 8 min | Potency, µM (titrated, usually from 38.3 µM), without a hit: at the top dose activity change, negative = inhibition, usual class: inhibitors | 200,000 compounds, 0.28% hits | AID 1379; also: % is scaled to controls: 0 for no effect and ±100 for the full control effect; nearly all actives have a fitted effect of over 60% in size
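Compound is pinned into ATP-containing buffer (10 uM ATP, imidazole pH 7.2, 7 mM MgCl2). Kinase-Glo luciferase reagent is then added. Light output is recorded following an 8-min room-temperature incubation.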
Rab9 prom act = Rab9 promoter activation | Huh7 Rab9 promoter-luciferase reporter, luminescence, 24 h | Potency, µM (titrated, usually from 9.22 µM), without a hit: at the highest dose activation, negative = inhibition, hits mostly activators | 320,000 compounds, 2.8% hits | AID 485297; also: % of control where 0% means no effect; nearly all actives have a fitted effect of over 60% in size
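Luminescence from Amplite-detected luciferase (10 minutes, ambient) reports Rab9 promoter activation. Before that, stable Rab9-luciferase Huh7 cells (1500/well, reduced-serum OP-MEM I plus 10% FBS) were exposed to compound for 24 hours at 37C.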
ELG1 genotoxic = inducers of genotoxicity in HEK293T ELG1-luciferase cells | HEK293T ELG1-luciferase reporter, luminescence, 16 h | Potency, µM (series often up to 46 µM), for inactives: at the highest dose activity change, positive = activation, hits mostly activators | 330,000 compounds, 1.3% hits; also: % of control where 0% means no effect; nearly all actives have a fitted effect of over 60% in size
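16 hr compound incubation (37 °C, 5% CO2) of HEK293T cells carrying luciferase-tagged ELG1; luciferase then measured by ONE-Glo luminescence after 30 min at RT.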
The depositor's hits bear a star; ? = inconclusive; . = not tested or not shown; [ ] = remark or other dose. Calls follow the shape of the dose curve; as a rule, active = well fitted curve in the direction sought with a large enough effect; inconclusive = small, poorly fitted or top-dose-only effect, or another doubt; inactive = no such curve, though single readings can be large; an effect the other way counts as inactive or inconclusive. Potency is read from the fitted curve at half-maximal effect.

SMILES | SMN2 splice enh | FLuc counter | NPC1 prom act | Luc counter | Rab9 prom act | ELG1 genotoxic
O=C(Nc1ccccc1)c1ccccc1NC(=O)C1CCCCC1 | 2% | 0% | -3% | -3% | 1% | 1%
COCC(C)Nc1ncnc2c1cnn2-c1ccc(Cl)cc1 (stereo not drawn) | . | 2.4µM* | 0.71µM* | . | 0.5µM* | .
O=C(C[n+]1ccccc1)c1ccc(-c2ccccc2)cc1 | . | 4% | -1% | . | -5% | -14%
C/C(=N\NC(=O)c1cc(-c2cccnc2)nc2ccccc12)c1ccccc1O | -82% | ? | -36% | -2% | -33% | ?
Cc1cc(=O)oc(C)c1C(=O)OCC(=O)c1ccccc1 | -8% | ? | 10% | 3% | 7% | 2%
CCOC(=O)c1ccc(NC(=O)Nc2ccc(Cl)cn2)cc1 | -1% | -1% | 3% | 1% | 1% | 0%
Cc1nc2c3cnn(-c4ccc(C)c(C)c4)c3ncn2n1 | 11µM* | 6.7µM* | 2µM* | -8% | 2µM* | ?
N/C(=N\OC(=O)CCCOc1ccccc1)c1cccc(Br)c1 | 10% | ? | -2% | -3% | 0% | -1%
CC(=O)N1CCN(C)CC1 | 8% | . | . | 0% | . | .
CCOc1ccc(-c2nnn(CCC(=O)O)n2)cc1OC | 16% | -2% | -2% | 2% | 0% | -2%
Cc1ccc2nc(-c3cccnc3SCC(=O)N3c4ccccc4CC3C)[nH]c2c1 (stereo not drawn) | 14µM* | 5.4µM* | ? | ? | ? | ?
O=C(Nc1nnc(S(=O)(=O)N2CCCCCC2)s1)c1ccccc1 | . | 6.7µM* | ? | . | 4µM* | 12%
N#C/C(=C(/O)CSc1ccccn1)c1nc2ccccc2s1 | 77% | 21µM* | 0% | 1% | -6% | 6%
Cc1nonc1C(=O)N/N=C/c1cccc(O)c1 | 0% | 12µM* | 2% | 8.9µM* | 1% | 4%
Cc1c(CNC2CCCCCC2)c(C(=O)O)c(C)n1Cc1cccc(Cl)c1 | 9% | -6% | . | . | . | .
CC(=O)Nc1ccc2c(c1)nc(CCNC(=O)c1ccccc1)n2C | -17% | -5% | 5% | 5% | 0% | 1%
S=c1[nH]ncn1/N=C/c1ccc(N2CCOCC2)cc1 | 13µM* | 7.6µM* | 4µM* | -8% | 4.5µM* | 16µM*
CC(C)CNS(=O)(=O)c1cc(C(=O)O)c(Cl)cc1Cl | . | -1% | -4% | . | -2% | 2%
O=C(N/N=C/C(Br)=C/c1ccccc1)c1ccccc1[N+](=O)[O-] | . | ? | -3% | . | 0% | 3%
Cc1ccc(C)c(OCc2cc(C(=O)N3CCNC(=O)C3)no2)c1 | . | 6% | -6% | . | 11% | 0%
O=C(NN=C1CCCC1)c1n[nH]c2c1CCCC2 | 22µM* | 5.4µM* | 2.5µM* | 13µM* | 0.63µM* | ?
COc1ccccc1C(=O)NNC(=O)c1ccc(F)cc1 | 11µM* | ? | 26% | -9% | ? | ?
O=C1/C(=C/c2ccc([N+](=O)[O-])cc2)C=C(c2ccccc2)N1c1ccccc1 | . | 0% | 2% | . | 1% | 3%
O=C(c1cc(-c2cccs2)on1)N1CCOCC1 | ? | 19µM* | 2.8µM* | -10% | ? | ?
CC(C)(C)N=C1NN=C(c2ccc(Cl)cc2)CS1 | . | 2.7µM* | 0.79µM* | . | 0.63µM* | ?
SMILES | SMN2 splice enh | FLuc counter | NPC1 prom act | Luc counter | Rab9 prom act | ELG1 genotoxic
Cc1ccc(NC(=O)Nc2nnc(N(C)C3CCCCC3)s2)c(Cl)c1 | . | -4% | . | . | . | .
CC(=O)N1CCN(c2csc3ccc(Br)cc3c2=O)CC1 | . | 15µM* | . | . | . | .
CC1(C)Cc2c(sc3nc(SCC(=O)O)nc(N)c23)CO1 | . | -18% | -3% | . | 2% | 0%
O=C(O)c1ccc(NC(=O)c2ccccc2NC(=O)c2cccc(Br)c2)cc1 | . | 11µM* | -2% | . | -2% | 5%
O=C(Nc1nccs1)C1Cc2ccccc2CN1S(=O)(=O)c1ccc(F)cc1 (stereo not drawn) | 11µM* | 24µM* | ? | 1% | ? | ?
NC1=C2NC=N[C@@H]2N(C/C=C\c2ccccc2)C=N1 | -15%[9.22 µM] | . | . | -2%[7.66 µM] | . | .
Cc1ccc(N2C(=O)c3ccccc3C2C(=O)c2ccc(O)cc2O)cc1 (stereo not drawn) | ? | -5% | 2% | 1% | -1% | -4%
Cc1cccc(-n2c(C)cc(/C=N/NC(=O)c3cccc([N+](=O)[O-])c3C)c2C)c1 | -17% | -19% | -8% | -1% | -4% | -4%
C(/CCc1ccccc1)=N\Nc1nc2ccccc2[nH]1 | 9% | 2.1µM* | 14% | -6% | 22% | ?
CN(C)c1ccc(-c2ccc3c(=O)c4ccccc4n(C)c3c2)cn1 | . | 4.8µM* | 2.5µM* | . | 2.2µM* | 16µM*
CCOc1ccc(-c2ccc(SCC(=O)Nc3nnc(C)s3)nn2)cc1 | ? | 0.3µM* | ? | -5% | ? | 0%
CN(C(=O)c1ccc(NC(=O)c2ccco2)cc1)c1ccccc1 | . | 17µM* | ? | . | ? | ?
COc1ccc(NC(=O)CSc2nnc(NC(=O)c3ccco3)s2)cc1OC | . | 21µM* | 4% | . | 20% | 11%
COc1ccc(-c2cnc(C)o2)cc1S(=O)(=O)Nc1ccc(C)c(F)c1 | . | -2% | . | . | . | .
C/C=C/C(=O)OCC(=O)Nc1ccc(SC(F)F)cc1 | 5% | 17µM* | -27% | -1% | 1% | 2%
COCC(=O)N(C)c1nnc(-c2ccccn2)s1 | 20µM* | ? | 10% | -16% | 9% | 21µM*
CCOCCCn1c(SCC(=O)Nc2ccc(F)cc2)nc2c(sc3ccccc32)c1=O | . | 1% | . | . | . | .
Cn1c(=O)n(C)c2cc(N3CCCCC3)c(NC(=O)c3ccc(C(C)(C)C)cc3)cc21 | -2% | 1% | . | . | . | .
CN=c1scc(-c2ccccc2Br)n1/N=C/c1ccc[nH]1 | . | 1.1µM* | ? | -9% | ? | 0.46µM*
COc1ccccc1NCc1cccn1-c1nnc(N2CCOCC2)s1 | . | -10% | . | . | . | .
O=C(O)CN1C(=O)/C(=C/c2ccc(SCc3ccccc3)o2)SC1=S | 15% | 19µM* | -4% | -3% | -2% | 1%
O=S(=O)(c1cccc2nsnc12)N1CCc2ccccc21 | ? | 21µM* | ? | -4% | 3.5µM* | ?
O=C(O)Cc1sc(Nc2ccc(F)cc2)nc1-c1cccs1 | . | 17µM* | 26% | -1% | ? | 29%
C/C(=N\OC(=O)c1ccccc1)c1cc(-c2ccc(Cl)cc2)no1 | ? | -1% | 2.8µM* | -1% | 3.2µM* | ?
